According to PubChem BioAssay (EPA / NIEHS):
Calls of active or inactive are those of the source. Rule for the calls: active = hit-call score of the fitted dose curve at least 0.9, where 1 is the maximum; inactive = score below 0.9.

Legend:
Conditions in all cases: mRNA level, 48 h; actives raise or lower the signal
[1] = read-out: 3-Hydroxy-3-Methylglutaryl-CoA Synthase 2 (HMGCS2), HMGCS2 (gene 3158); assay: LTEA_HepaRG_HMGCS2: Life Technologies and Expression Analysis (LTEA) Assay for 3-Hydroxy-3-Methylglutaryl-CoA Synthase 2 (HMGCS2) using HepaRG (AID 2283504)
Method in brief: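 Differentiated human HepaRG cells were exposed in duplicate for 48 h in serum-free induction medium to eight concentrations (top 100 uM, half-log steps, 0.5% DMSO). HMGCS2 mRNA was quantified by TaqMan qRT-PCR, normalised to ACTB, GAPDH and POLR2A, then fitted bidirectionally against DMSO.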

HGF (gene 3082) = assay: LTEA_HepaRG_HGF: Life Technologies and Expression Analysis (LTEA) Assay for Hepatocyte Growth Facto (HGF) using HepaRG (AID 2283505)
Method in brief: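 Differentiated human HepaRG cells in serum-free induction medium were exposed in duplicate for 48 h to eight concentrations (top 100 uM, half-log steps, 0.5% DMSO). HGF mRNA was quantified by qRT-PCR, normalized to ACTB, GAPDH and POLR2A.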

[2] = read-out: Insulin Like Growth Factor 1 (IGF1), IGF1 (gene 3479); assay: LTEA_HepaRG_IGF1: Life Technologies and Expression Analysis (LTEA) Assay for Insulin Like Growth Factor 1 (IGF1) using HepaRG (AID 2283506)
Method in brief: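 Differentiated human HepaRG cells were dosed for 48 h in serum-free induction medium with 0.5% DMSO, eight half-log concentrations up to 100 uM, in duplicate. IGF1 mRNA was quantified by qRT-PCR normalized to ACTB, GAPDH, POLR2A; bidirectional fitting versus DMSO.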

[3] = read-out: Insulin-like growth factor-binding protein 1 (IGFBP1), IGFBP1 (gene 3484); assay: LTEA_HepaRG_IGFBP1: Life Technologies and Expression Analysis (LTEA) Assay for Insulin-like growth factor-binding protein 1 (IGFBP1) using HepaRG (AID 2283508)
Method in brief: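 Differentiated human HepaRG cells in serum-free induction medium were exposed in duplicate for 48 h to eight concentrations, top 100 uM with half-log dilutions, in 0.5% DMSO. Transcript levels came from qRT-PCR normalised to ACTB, GAPDH and POLR2A, fitted bidirectionally against DMSO.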

[4] = read-out: Interleukin 6 (IL6), IL6 (gene 3569); assay: LTEA_HepaRG_IL6: Life Technologies and Expression Analysis (LTEA) Assay for Interleukin 6 (IL6) using HepaRG (AID 2283509)
Method in brief: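 HepaRG cells exposed in duplicate for 48 h to eight half-log concentrations, top 100 uM, in 0.5% DMSO serum-free induction medium. mRNA measured by qRT-PCR, normalized to ACTB, GAPDH and POLR2A. Bidirectional fit versus DMSO.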

[5] = read-out: Interleukin 6 Receptor (IL6R), IL6R (gene 3570); assay: LTEA_HepaRG_IL6R: Life Technologies and Expression Analysis (LTEA) Assay for Interleukin 6 Receptor (IL6R) using HepaRG (AID 2283510)
Method in brief: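 Differentiated human HepaRG cells, plated 48 h then switched to serum-free induction medium, were dosed in duplicate for 48 h at eight half-log concentrations up to 100 uM in 0.5% DMSO. IL6R mRNA quantified by qRT-PCR, normalized to ACTB/GAPDH/POLR2A; bidirectional fit versus DMSO.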

[6] = read-out: Potassium channel subfamily K member 1 (KCNK1), KCNK1 (gene 3775); assay: LTEA_HepaRG_KCNK1: Life Technologies and Expression Analysis (LTEA) Assay for Potassium channel subfamily K member 1 (KCNK1) using HepaRG (AID 2283511)
Method in brief: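 Differentiated HepaRG cells, 48 h exposure in serum-free induction medium with 0.5% DMSO; 8 concentrations, half-log from 100 uM, duplicate. KCNK1 mRNA by qRT-PCR, normalized to ACTB, GAPDH, POLR2A; bidirectional fit vs DMSO.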

[7] = read-out: Keratin 19 (KRT19), KRT19 (gene 3880); assay: LTEA_HepaRG_KRT19: Life Technologies and Expression Analysis (LTEA) Assay for Keratin 19 (KRT19) using HepaRG (AID 2283512)
Method in brief: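 Differentiated human HepaRG cells, plated 48 h, were exposed in duplicate for 48 h in serum-free induction medium to eight half-log concentrations up to 100 uM in 0.5% DMSO. KRT19 mRNA was quantified by qRT-PCR, normalized to ACTB, GAPDH and POLR2A, and fitted bidirectionally versus DMSO.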

[8] = read-out: JUN Transcription Factor, JUN (gene 3725); assay: LTEA_HepaRG_JUN: Life Technologies and Expression Analysis (LTEA) Assay for JUN Transcription Factor using HepaRG (AID 2283513)
Method in brief: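 Differentiated HepaRG cells were exposed to chemicals for 48 h in serum-free induction medium, 8 concentrations from 100 uM in half-log steps, 0.5% DMSO vehicle, in duplicate. JUN mRNA was quantified by TaqMan qRT-PCR, normalized to ACTB, GAPDH, POLR2A.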

[9] = read-out: Lipase C (LIPC), LIPC (gene 3990); assay: LTEA_HepaRG_LIPC: Life Technologies and Expression Analysis (LTEA) Assay for Lipase C (LIPC) using HepaRG (AID 2283514)
Method in brief: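 HepaRG cells, 48 h after plating, treated in duplicate for 48 h in serum-free induction medium over 8 half-log concentrations from 100 uM, 0.5% DMSO. LIPC mRNA by TaqMan qRT-PCR normalized to ACTB/GAPDH/POLR2A; bidirectional fit versus DMSO.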

[10] = read-out: Lipoprotein lipase (LPL), LPL (gene 4023); assay: LTEA_HepaRG_LPL: Life Technologies and Expression Analysis (LTEA) Assay for Lipoprotein lipase (LPL) using HepaRG (AID 2283515)
Method in brief: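 Differentiated HepaRG cells, plated 48 h, then exposed 48 h in serum-free induction medium to 8 concentrations (top 100 uM, half-log steps) in 0.5% DMSO, duplicate. LPL mRNA measured by qRT-PCR, normalized to ACTB, GAPDH and POLR2A.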

[11] = read-out: matrix metalloproteinase-10 (MMP10), MMP10 (gene 4319); assay: LTEA_HepaRG_MMP10: Life Technologies and Expression Analysis (LTEA) Assay for matrix metalloproteinase-10 (MMP10) using HepaRG (AID 2283517)
Method in brief: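 Differentiated HepaRG cells in serum-free induction medium exposed 48 h in duplicate to 8-point half-log series up to 100 uM in 0.5% DMSO. mRNA quantified by qRT-PCR, normalised to ACTB, GAPDH, POLR2A; bidirectional fit versus DMSO.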

MYC, MYC (gene 4609) = assay: LTEA_HepaRG_MYC: Life Technologies and Expression Analysis (LTEA) Assay for MYC using HepaRG (AID 2283518)
Method in brief: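 Differentiated human HepaRG cells, plated 48 h then switched to serum-free induction medium, were exposed in duplicate for 48 h to 8-point half-log series up to 100 uM in 0.5% DMSO. MYC mRNA measured by qRT-PCR, normalized to ACTB/GAPDH/POLR2A.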

[12] = read-out: Protein phosphatase 2A (PPP2R4), PTPA (gene 5524); assay: LTEA_HepaRG_PPP2R4: Life Technologies and Expression Analysis (LTEA) Assay for Protein phosphatase 2A (PPP2R4) using HepaRG (AID 2283522)
Method in brief: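 Differentiated HepaRG cells in serum-free induction medium were exposed in duplicate for 48 h to eight concentrations, top 100 uM with half-log dilutions, in 0.5% DMSO. PPP2R4 mRNA was quantified by TaqMan qRT-PCR, normalized to ACTB, GAPDH and POLR2A.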

[13] = read-out: Phosphatase and tensin (PTEN), PTEN (gene 5728); assay: LTEA_HepaRG_PTEN: Life Technologies and Expression Analysis (LTEA) Assay for Phosphatase and tensin (PTEN) using HepaRG (AID 2283523)
Method in brief: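 HepaRG cells, 48 h after plating, exposed in duplicate for 48 h in serum-free induction medium to 8 half-log concentrations up to 100 uM (0.5% DMSO). PTEN mRNA by qRT-PCR, normalized to ACTB, GAPDH, POLR2A; bidirectional fit versus DMSO.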

[14] = read-out: Intercellular Adhesion Molecule 1 (ICAM1), ICAM1 (gene 3383); assay: LTEA_HepaRG_ICAM1: Life Technologies and Expression Analysis (LTEA) Assay for Intercellular Adhesion Molecule 1 (ICAM1) using HepaRG (AID 2283507)
Method in brief: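 Differentiated HepaRG cells in serum-free induction medium were exposed in duplicate for 48 h to eight half-log concentrations up to 100 uM in 0.5% DMSO. Transcript levels were measured by qRT-PCR normalized to ACTB, GAPDH and POLR2A; bidirectional fits relative to DMSO.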

[15] = read-out: MicroRNA 122 (MIR122), gene 406906; assay: LTEA_HepaRG_MIR122: Life Technologies and Expression Analysis (LTEA) Assay for MicroRNA 122 (MIR122) using HepaRG (AID 2283516); note: the transcript read is the microRNA miR-122
Method in brief: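 Differentiated human HepaRG cells were exposed 48 h in serum-free induction medium to eight half-log concentrations (top 100 uM, 0.5% DMSO). Transcript level was measured by TaqMan qRT-PCR, normalized to ACTB, GAPDH and POLR2A, and fitted bidirectionally versus DMSO.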

[16] = read-out: matrix metalloproteinase-3 (MMP3), MMP3 (gene 4314); assay: LTEA_HepaRG_MMP3: Life Technologies and Expression Analysis (LTEA) Assay for matrix metalloproteinase-3 (MMP3) using HepaRG (AID 2283519)
Method in brief: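 HepaRG cells (~100,000/well) in serum-free induction medium were dosed in duplicate for 48 h with an 8-point half-log series from 100 uM, 0.5% DMSO. MMP3 mRNA was quantified by Fluidigm TaqMan qRT-PCR, normalized to three housekeeping genes.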

[17] = read-out: Paternally Expressed 10 (PEG10), PEG10 (gene 23089); assay: LTEA_HepaRG_PEG10: Life Technologies and Expression Analysis (LTEA) Assay for Paternally Expressed 10 (PEG10) using HepaRG (AID 2283520)
Method in brief: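 Differentiated HepaRG cells, plated 48 h then switched to serum-free induction medium, were exposed in duplicate for 48 h to eight half-log concentrations topping at 100 uM in 0.5% DMSO. PEG10 mRNA was quantified by TaqMan qRT-PCR, normalised to ACTB, GAPDH and POLR2A.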

[18] = read-out: Nuclear factor NF-kappa-B p105 subunit (Homo sapiens) (UniProt P19838); assay: LTEA_HepaRG_NFKB1: Life Technologies and Expression Analysis (LTEA) Assay for Nuclear Factor Kappa B Subunit 1 (NFKB1) using HepaRG (AID 2283521);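 note: TaqMan qRT-PCR transcript normalised to ACTB GAPDH and POLR2A housekeeping genes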
Method in brief: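 Differentiated human HepaRG cells in serum-free induction medium with 0.5% DMSO were exposed for 48 h to eight half-log concentrations, top 100 uM, in duplicate. NFKB1 mRNA measured by Fluidigm TaqMan qRT-PCR, normalised to ACTB, GAPDH and POLR2A; bidirectional fit versus DMSO.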

Measured: AC50

Nuclear factor NF-kappa-B p105 subunit (Homo sapiens), sequence (P19838 whole entry, looked up): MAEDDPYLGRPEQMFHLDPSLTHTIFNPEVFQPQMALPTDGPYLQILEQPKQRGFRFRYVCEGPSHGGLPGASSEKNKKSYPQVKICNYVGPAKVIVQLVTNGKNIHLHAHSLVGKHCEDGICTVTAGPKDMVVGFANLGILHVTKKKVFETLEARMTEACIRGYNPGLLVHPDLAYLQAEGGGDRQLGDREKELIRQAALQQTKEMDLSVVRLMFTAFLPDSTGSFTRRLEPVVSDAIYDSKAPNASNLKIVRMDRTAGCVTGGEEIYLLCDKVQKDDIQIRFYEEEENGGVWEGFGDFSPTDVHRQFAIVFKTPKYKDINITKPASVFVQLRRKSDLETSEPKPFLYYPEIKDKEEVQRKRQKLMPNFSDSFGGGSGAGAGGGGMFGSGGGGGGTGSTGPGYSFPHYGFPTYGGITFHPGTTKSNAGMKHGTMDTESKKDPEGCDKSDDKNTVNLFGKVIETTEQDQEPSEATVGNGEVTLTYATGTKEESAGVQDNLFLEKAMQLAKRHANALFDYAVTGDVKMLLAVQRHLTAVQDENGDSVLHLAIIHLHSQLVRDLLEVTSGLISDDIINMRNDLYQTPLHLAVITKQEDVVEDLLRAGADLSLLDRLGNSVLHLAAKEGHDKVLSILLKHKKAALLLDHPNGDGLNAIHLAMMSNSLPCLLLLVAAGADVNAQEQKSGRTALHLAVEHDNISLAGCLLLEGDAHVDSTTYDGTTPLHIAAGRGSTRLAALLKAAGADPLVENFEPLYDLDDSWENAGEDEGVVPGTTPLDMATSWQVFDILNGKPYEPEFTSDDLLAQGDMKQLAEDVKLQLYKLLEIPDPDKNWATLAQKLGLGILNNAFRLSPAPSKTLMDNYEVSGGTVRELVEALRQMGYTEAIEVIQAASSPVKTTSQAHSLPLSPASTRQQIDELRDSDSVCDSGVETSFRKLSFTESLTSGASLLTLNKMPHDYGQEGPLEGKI

CC(=O)OCCC(C)C
not listed: [14] | [15] | [16] | [17] | [18]
inactive: all other assays above

O=C1CCC(N2C(=O)c3ccccc3C2=O)C(=O)N1 (stereo unspecified)
not listed: HGF (gene 3082) | [5]
inactive: all other assays above

Cc1[nH]cnc1C[C@H]1CCc2c(C)c3ccccc3n2C1=O
active: [1] 23.8 µM | HGF (gene 3082) 10.2 µM | [2] 17.8 µM | [3] 37.2 µM | [4] 84 µM | [6] 58.7 µM | [7] 11.5 µM | [8] 44.5 µM | [9] 27.7 µM | [10] 79 µM | [11] 70.1 µM | MYC, MYC (gene 4609) 31.4 µM | [16] 77.3 µM | [17] 20.8 µM | [12] 73.1 µM | [13] 79.3 µM

CC1=CC(=O)CC(C)(C)C1
not listed: HGF (gene 3082) | [5] | [18]
inactive: all other assays above
